# Measured values from the supplement of paper PMC8975748.
# Structures can show the parent of a compound that is named as a salt.
# Test system: Saccharomyces cerevisiae BY4741 SeMeCo community
# Assay: z-score of subpopulation abundance vs DMSO median, subpopulation auxotrophic for L; higher = larger share of this subpopulation than in DMSO controls
# Details: 10 µM; 24 h; SM minimal medium; subpopulation (auxotrophy): L
# Description: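 Fluorescent four-plasmid SeMeCo (self-establishing metabolically cooperating S. cerevisiae BY4741 community; plasmids pH-mRuby2, pL-mWasabi, pU-eCFP, pM-TagRFP657) was grown 24 h in minimal SM medium with each Selleck FDA-approved drug at 10 µM in 384-well plates. Cells were fixed and imaged by high-content confocal microscopy. For each auxotrophic subpopulation (and the prototroph), a z-score gives the deviation from the DMSO vehicle-control population median.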
row,Compound,z-score of subpopulation abundance
1,CCN(C)C(=O)Oc1cccc([C@H](C)N(C)C)c1 [Rivastigmine Tartrate],1.02
2,CC[C@@H](C(N)=O)N1CCCC1=O [Levetiracetam],0
3,NC(=O)CN1CCCC1=O [Piracetam],1.45
4,CN(C)[C@@H]1C(=O)C(C(N)=O)=C(O)[C@@]2(O)C(=O)C3=C(O)c4c(O)cccc4[C@@](C)(O)[C@H]3[C@H](O)[C@@H]12 [Oxytetracycline Dihydrate],-0.76
5,CN[C@@H]1[C@@H](O)[C@@H](O[C@@H]2[C@@H](O)[C@H](O[C@H]3O[C@H](CN)CC[C@H]3N)[C@@H](N)C[C@H]2N)OC[C@]1(C)O.CN[C@@H]1[C@@H](O)[C@@H](O[C@@H]2[C@@H](O)[C@H](O[C@H]3O[C@H]([C@@H](C)N)CC[C@H]3N)[C@@H](N)C[C@H]2N)OC[C@]1(C)O.CN[C@@H]1[C@@H](O)[C@@H](O[C@@H]2[C@@H](O)[C@H](O[C@H]3O[C@H]([C@@H](C)NC)CC[C@H]3N)[C@@H](N)C[C@H]2N)OC[C@]1(C)O [Gentamicin Sulfate],-0.91
6,CC(=O)O[C@H]1C[C@@H]2CC[C@@H]3[C@H](CC[C@@]4(C)[C@H]3C[C@H]([N+]3(C)CCCCC3)[C@@H]4OC(C)=O)[C@@]2(C)C[C@@H]1[N+]1(C)CCCCC1 [Pancuronium dibromide],-0.47
7,"NCC(O)c1ccc(O)cc1 (racemic) [(+,-)-Octopamine HCl]",-0.17
8,C=CN1CCCC1=O.II [Povidone iodine],0.47
9,CN1c2ccccc2C(NCCCCCCC(=O)O)c2ccc(Cl)cc2S1(=O)=O (stereo not given) [Tianeptine sodium],-0.37
10,CC[N+](C)(CC)CCOC(=O)C(O)(c1ccccc1)c1ccccc1 [Methylbenactyzine Bromide],-0.83
11,CCOC(=O)Nc1ccc(NCc2ccc(F)cc2)cc1N [Retigabine 2HCl],-0.41
12,COc1ccc2[nH]cc(CCN)c2c1 [5-Methoxytryptamine],0.52
13,COc1ccc(C(CN(C)C)C2(O)CCCCC2)cc1 (stereo not given) [Venlafaxine HCl],0.66
14,CN(C)[C@@H]1C(=O)C(C(N)=O)=C(O)[C@@]2(O)C(=O)C3=C(O)c4c(O)cccc4[C@@](C)(O)[C@H]3C[C@@H]12 [Tetracycline HCl],-0.47
15,CN1[C@@H]2C[C@@H](OC(=O)[C@H](CO)c3ccccc3)C[C@H]1[C@@H]1O[C@@H]12 [Scopolamine HBr],-0.33
16,CCOC(=O)Nc1ccc(NCc2ccc(F)cc2)cc1N [Retigabine],-0.58
17,C=CCN1C[C@H](C(=O)N(CCCN(C)C)C(=O)NCC)C[C@@H]2c3cccc4[nH]cc(c34)C[C@H]21 [Cabergoline],0.36
18,CNC1CC(N)C(O)C(OC2OC(CO)C(O)C3OC4(OC(C(N)CO)C(O)C(O)C4O)OC23)C1O (stereo not given) [Hygromycin B],0.12
19,COc1ccc2c(c1)[C@]13CCCC[C@@H]1[C@H](C2)N(C)CC3 [Dextromethorphan hydrobromide hydrate],0.57
20,CN1[C@@H]2C[C@@H](OC(=O)[C@H](CO)c3ccccc3)C[C@H]1[C@@H]1O[C@@H]12 [Scopolamine HBr trihydrate],-0.39

row,Compound,z-score of subpopulation abundance
1,CCCCCCCCCCCCCCCC[n+]1ccccc1 [Cetylpyridinium Chloride],-2.16
2,CC1(C)SC2C(N)C(=O)N2C1C(=O)O (stereo not given) [6-Aminopenicillanic acid],-0.39
3,CCC1=C[C@H]2CN3CCc4c([nH]c5ccccc45)[C@](C(=O)OC)(C2)[C@H]13 [Catharanthine],-0.77
4,C[N+](C)(C)CCCCCCCCCC[N+](C)(C)C [Decamethonium Bromide],-0.55
5,Oc1cc(Cl)ccc1Oc1ccc(Cl)cc1Cl [Triclosan],-0.94
6,CC(C)=CCOc1c2occc2cc2ccc(=O)oc12 [Imperatorin],1.37
7,CCN(CC)CCOC(=O)C(O)(c1ccccc1)c1ccccc1 [Benactyzine hydrochloride],0.45
8,C[N+]12CCC(CC1)C(OC(=O)C(O)(c1ccccc1)c1ccccc1)C2 (stereo not given) [Clidinium Bromide],0.14
9,O=C(O[C@H]1C[N+]2(CCCOc3ccccc3)CCC1CC2)C(O)(c1cccs1)c1cccs1 [Aclidinium Bromide],-1.04
10,CN(C)C(=O)Oc1cccc([N+](C)(C)C)c1 [Neostigmine Bromide],0.65
11,C[C@@H]1O[C@@H](O[C@H]2C[C@@H](O)[C@]3(CO)[C@H]4[C@H](O)C[C@]5(C)[C@@H](C6=CC(=O)OC6)CC[C@]5(O)[C@@H]4CC[C@]3(O)C2)[C@H](O)[C@H](O)[C@H]1O [Ouabain],-0.43
12,C[C@@H]1CC[C@H]2[C@@H](C)C(=O)O[C@@H]3O[C@@]4(C)CC[C@@H]1[C@]32OO4 [Artemisinin],-0.11
13,Oc1cccc2cccnc12 [8-Hydroxyquinoline],-1.01
14,CC[C@@]1(O)C(=O)OCc2c1cc1n(c2=O)Cc2cc3ccccc3nc2-1 [Camptothecin],-0.35
15,CN1[C@@H]2CC[C@H]1C[C@@H](OC(=O)[C@H](CO)c1ccccc1)C2 [Hyoscyamine],0.64
16,CN(C)[C@@H]1C(=O)C(C(N)=O)=C(O)[C@@]2(O)C(=O)C3=C(O)c4c(O)ccc(Cl)c4[C@@](C)(O)[C@H]3C[C@@H]12 [Chlortetracycline HCl],-0.76
17,CC(NC(C)(C)C)C(=O)c1cccc(Cl)c1 (stereo not given) [Amfebutamone (Bupropion) HCl],0.13
18,COc1ccc(C(CN(C)C)C2(O)CCCCC2)cc1 (stereo not given) [Venlafaxine],-0.75
19,NCCc1c[nH]c2ccc(O)cc12 [Serotonin HCl],-1.08
20,N[C@@H]1C[C@H]1c1ccccc1 [Tranylcypromine (2-PCPA) HCl],-0.64
